We go through 23 compounds from PubChem BioAssay.

Test [1] concerns XIP peptide (Xip251-270) binding. Kind of test: XIP fragment 251-270 binding compounds – biochemical, small-molecule microarray, fluorescence 635/667 nm, 0.1 µg/mL protein, primary screen (AID 1182). The note with it: fluorescent protein binding, 635 nm, higher = more signal, called active from +8 up or from −8 down.
A further test relates to XIP peptide (Xip251-270). Kind of test: compounds binding XIP fragment 251-270 – biochemical, small-molecule microarray, fluorescence 635/667 nm, 0.5 µg/mL protein, primary screen (AID 1183). The note with it: fluorescence 635 nm, higher = more signal.
Test [2] can be described thus: blood-stage malaria parasite viability loss – strain 3D7, DAPI fluorescence, 100 nL, primary screen (AID 1184).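 Also: parasites grown inside human red blood cells in medium with human serum.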 The note with it: P. falciparum 3D7 growth, 3 d, higher = more signal.
Test [3] addresses Homeobox protein Hox-A13 (Mus musculus) (UniProt Q62424). Kind of test: disruptors of Hoxa13 oligonucleotide interaction – biochemical, fluorescence polarization, labeled oligonucleotide, primary screen (AID 1185). The note with it: Hoxa13:DNA binding, 15 min, higher = more signal, called active from +8 up or from −8 down. (In fluorescence polarisation assays a small probe gives low polarisation when free and higher when bound to something large.)

The structures appear in SMILES notation. Calls of active or inactive are those of the source.

Sequence of Homeobox protein Hox-A13 (Mus musculus) (Q62424 whole entry, looked up): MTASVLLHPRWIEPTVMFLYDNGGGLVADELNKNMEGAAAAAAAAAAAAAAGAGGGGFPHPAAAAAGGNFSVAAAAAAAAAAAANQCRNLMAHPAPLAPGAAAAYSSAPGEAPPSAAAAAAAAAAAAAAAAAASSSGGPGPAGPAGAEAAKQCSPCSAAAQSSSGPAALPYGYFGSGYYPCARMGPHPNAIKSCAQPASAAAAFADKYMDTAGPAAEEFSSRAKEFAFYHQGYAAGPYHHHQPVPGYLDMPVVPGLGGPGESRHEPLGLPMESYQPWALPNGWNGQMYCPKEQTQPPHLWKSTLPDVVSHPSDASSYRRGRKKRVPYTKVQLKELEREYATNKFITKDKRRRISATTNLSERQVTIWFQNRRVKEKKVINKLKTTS

Regarding `O=C1C[C@@H](O)[C@@H](O)[C@@H]2[C@@H]3C(=O)N(Cc4ccccc4)C(=O)[C@@H]3CC[C@H]12`, the composite z-score was -0.317 (inactive) in test [1] and 0.502 in the test on XIP peptide (Xip251-270). In addition, the z-score in test [2] is -0.331; in test [3], -1.12 (inactive).

Consider `O=C1[C@H]2[C@H]3[C@H](O)[C@H](O)CC(=NOCc4ccccc4)[C@H]3CC[C@H]2C(=O)N1C1CCCCC1`, for which the results for the composite z-score (in test [1]; with XIP peptide (Xip251-270)) were 0.288 (inactive) and 0.714, respectively. Also, the z-score is -0.369 in test [2] and 0.449 (inactive) in test [3].

For the compound `COC(=O)[C@@H]1CC[C@H](C)[C@@H](c2ccc(Br)cc2)N1C[C@H](O)CN=[N+]=[N-]`, the composite z-score in test [1] was 1.12 (inactive); in the test on XIP peptide (Xip251-270) it was -0.135. Moreover, the z-score in test [2] is -0.637; in test [3], -2.93 (inactive).

As to `O=C(NN=C1C[C@@H](O)[C@@H](O)[C@@H]2[C@@H]3C(=O)N(Cc4ccccc4)C(=O)[C@@H]3CC[C@H]12)OCc1ccccc1`, the composite z-score in test [1] is -0.578 (inactive); in the test on XIP peptide (Xip251-270), -0.0586. Also, the figures for the z-score in test [2] and in test [3] were 0.892 and -0.2 (inactive), respectively.

As to `CO[C@H]1COC(=O)[C@H](C)COC(=O)[C@H](C)NC(=O)CC=C[C@H]1C`, the composite z-score was 0.126 (inactive) in test [1] and 0.506 in the test on XIP peptide (Xip251-270). Besides, the z-score in test [2] is 0.0087; in test [3], -0.299 (inactive).

Take `CC(CCC(=O)OC[C@H]1O[C@H](C#Cc2ccccc2)C=C[C@@H]1Oc1ccc(C)cc1)=NO[C@@H](C)c1cc(-c2c(C)cc(C)cc2C)no1`: the values for the composite z-score (in test [1]; in the test on XIP peptide (Xip251-270)) were 0.0185 (inactive) and -0.333, respectively. The z-score in test [2] was -1.36; in test [3] it was -1.88 (inactive).

Regarding `CO[C@@H]1[C@H](O)CO[C@H]1C=Cc1ccccc1`, the composite z-score is -0.553 (inactive) in test [1] and 0.836 in the test with XIP peptide (Xip251-270). For the same compound, the z-score is -0.703 in test [2] and -3.28 (inactive) in test [3].

As to `COc1cccc([C@H](O)Cn2cc(-c3ccc(CON=C(C)C)cc3)nn2)c1`, the composite z-score was 0.218 (inactive) in test [1] and -0.851 in the test with XIP peptide (Xip251-270). In addition, the z-score was -1.11 in test [2] and -4.2 (inactive) in test [3].

On to `CC(=O)OC[C@H]1O[C@H](CCON=C(C)CCN2CCCc3nc(C)c(C)cc32)C=C[C@@H]1OC(C)=O`, for which the composite z-score in test [1] was 0.36 (inactive); in the test on XIP peptide (Xip251-270), 0.651. Also, the z-score is -1.47 in test [2] and -6.43 (inactive) in test [3].

With `COC(=O)[C@@H]1CC[C@H](C)[C@@H](c2ccc(C)cc2)N1C(=O)c1ccc(C=NOC[C@H]2O[C@H](c3ccccc3)C=C[C@@H]2Oc2ccc(OC)cc2)cc1`, the results for the composite z-score (in test [1]; in the test with XIP peptide (Xip251-270)) were 0.176 (inactive) and 0.313, respectively. Also, the z-score in test [2] is -1.14; in test [3] it was -0.0628 (inactive).

For the compound `C[C@@H]1C=CCC(=O)OC[C@H](C)C(=O)N[C@@H](Cc2ccccc2)C(=O)OC1`, the composite z-score in test [1] was -0.478 (inactive); with XIP peptide (Xip251-270), -0.0947. Besides, the z-score in test [2] was -1.55; in test [3], 2.57 (inactive).

Take `CON=C1c2cc(OC)ccc2O[C@H](c2cccc(OC)c2)[C@H]1O`: the composite z-score in test [1] was 0.906 (inactive); with XIP peptide (Xip251-270), 0.464. For the same compound, the z-score was 0.924 in test [2] and -0.365 (inactive) in test [3].

Take `O=C1C=C[C@@H](O)[C@@H]2[C@@H]3C(=O)N(Cc4ccccc4)C(=O)[C@@H]3CC[C@@H]12`: the figures for the composite z-score (in test [1]; in the test with XIP peptide (Xip251-270)) were 0.771 (inactive) and -0.0049, respectively. In addition, the z-score in test [2] is -0.0141; in test [3] it was 0.291 (inactive).

With `O=C1C2=CC[C@H]3C(=O)N(c4ccc(F)cc4F)C(=O)[C@H]3[C@H]2[C@H](O)[C@@H]2O[C@H]12`, the values for the composite z-score (in test [1]; in the test on XIP peptide (Xip251-270)) were -0.196 (inactive) and 0.167, respectively. Moreover, the z-score in test [2] was 0.569; in test [3], -0.318 (inactive).

Take `CCOC(=O)CCN1C(=O)[C@H]2[C@H]3[C@H](O)[C@H](O)CC(=NOCC(C)C)[C@@H]3CC[C@H]2C1=O`: the composite z-score in test [1] was -0.0503 (inactive); in the test on XIP peptide (Xip251-270), 0.203. Further, the z-score in test [2] was -0.379; in test [3] it was -3.95 (inactive).

As to `COC(=O)[C@@H]1CC[C@H](C)[C@@H](c2ccc(Br)cc2)N1`, the composite z-score in test [1] is 1.53 (inactive); with XIP peptide (Xip251-270), -0.381. The z-score is 0.165 in test [2] and -0.164 (inactive) in test [3].

As for `CCOC(=O)CCN1C(=O)[C@H]2[C@H]3[C@H](O)[C@H](O)CC(=NO[C@@H]4O[C@H](CO)[C@@H](O)[C@H](O)[C@H]4O)[C@@H]3CC[C@H]2C1=O`, the composite z-score in test [1] was 0.557 (inactive); in the test with XIP peptide (Xip251-270) it was 0.632. The results for the z-score in test [2] and in test [3] were 0.434 and 0.142 (inactive), respectively.

Regarding `CC(C)=CCCC(C)=CCON=C1C[C@@H](O)[C@@H](O)[C@@H]2[C@@H]3C(=O)N(Cc4ccc5c(c4)OCO5)C(=O)[C@@H]3CC[C@H]12`, the composite z-score in test [1] was 0.165 (inactive); in the test with XIP peptide (Xip251-270) it was 0.17. Further, the z-score was -0.348 in test [2] and -4.72 (inactive) in test [3].

Take `O=C1C[C@H](c2ccccc2)[C@H](c2ccc(Br)cc2)O1`: the composite z-score is -0.112 (inactive) in test [1] and -0.0581 in the test with XIP peptide (Xip251-270). Also, the z-score was 0.467 in test [2] and -0.403 (inactive) in test [3].

Regarding `Cc1cc(C)c(-c2cc([C@H](C)ON=C[C@@H](C)[C@H](OCc3ccccc3)C(C)C)on2)c(C)c1`, the composite z-score in test [1] was -0.0022 (inactive); with XIP peptide (Xip251-270) it was -0.291. Besides, the z-score was -0.317 in test [2] and -0.415 (inactive) in test [3].

As to `CO[C@H]1COC(=O)[C@H](C)COC(=O)[C@@H](OCc2ccccc2)C=C[C@@H]1C`, the composite z-score is 0.277 (inactive) in test [1] and -0.348 in the test with XIP peptide (Xip251-270). For the same compound, the z-score in test [2] was 1.25; in test [3], -0.571 (inactive).

On to `CCN1C(=O)[C@H]2[C@H]3[C@H](O)[C@H](O)CC(=NO[C@@H]4O[C@H](CO)[C@@H](O)[C@H](O)[C@H]4O)[C@H]3CC[C@H]2C1=O`, for which the composite z-score in test [1] was -0.0195 (inactive); in the test with XIP peptide (Xip251-270), 0.263. Further, the results for the z-score in test [2] and in test [3] were -0.0716 and -0.898 (inactive), respectively.

`CO[C@H]1C[C@@H]2C[C@H](O)CC(CC(=O)O[C@@H](C=CCC(C)C)C[C@@H]3CC[C@H](C)[C@@H](C1)O3)O2`: the composite z-score in test [1] is -0.199 (inactive); in the test on XIP peptide (Xip251-270), 0.142. The z-score in test [2] was -0.825; in test [3], -0.952 (inactive).
